Whole data set: some 33,000 sequences, median “e-score” near -0.037, cut for the highest 2% near 0.34. Only a selection was taken, and the highest values are over-represented in it overall.
These sequences were tested against T1, GST-Rok (full length) (Bacillus subtilis subsp. subtilis str. …, UniProt O34857 1-191) (assay: protein binding microarray; Rok is a gene silencer of Bacillus subtilis; high values mean tight binding). Settings: protein: recombinant; tags: GST (pTH5325, pDEST15-Magic modified); dsDNA, one strand shown.
T1 sequence: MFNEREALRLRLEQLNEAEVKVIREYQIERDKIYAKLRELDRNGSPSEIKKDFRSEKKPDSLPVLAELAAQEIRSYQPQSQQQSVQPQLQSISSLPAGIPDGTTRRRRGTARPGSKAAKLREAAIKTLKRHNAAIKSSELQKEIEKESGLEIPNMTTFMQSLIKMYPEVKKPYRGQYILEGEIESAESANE
How it was run: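 Every oligonucleotide joins a 25-mer constant primer to a 35-mer variable part drawn from a de Bruijn sequence of order 10, so each non-palindromic 8-mer appears at least 32 times and each palindromic 8-mer 16 times. The preference for every 8-mer is reported as a unitless, rank-based enrichment score (E-score). This score spans 0.5 for the most favored 8-mer to −0.5 for the most disfavored.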

Sequence | binding signal [E-score]
CCACTGCC | -0.199
ACTTTTAA | 0.158
TATTACGA | 0.296
ATGGCTTG | -0.172
AGTAAATG | 0.19
CTGTATAC | 0.216
AAACAGCT | 0.0473
AATGTACA | 0.347
ATTTACAG | 0.24
TTAGAAAA | 0.185
CCGACCAA | -0.12
AATTATCG | 0.217
AATTCGTA | 0.263
CAGGGTTC | -0.172
CCTATTAC | 0.285
AATAAATC | 0.233
GACGACGC | 0.0038
AATATAGG | 0.23
CGAAACTC | -0.0462
CCCAAACC | -0.181
GATGGACC | -0.171
GTAACTCA | 0.22
ATCTACAT | 0.372
CTTATGTA | 0.111
TCGATTAA | 0.142
CATGTAGA | 0.374

Sequence | binding signal [E-score]
CATTCTTC | 0.0507
AGACTGTC | 0.0207
ATGTAAAA | 0.295
AAGATTCC | -0.109
AACTACAA | 0.34
GCCGATGA | -0.108
GACTACTC | 0.132
GGTACTAC | 0.212
CCTAACTA | 0.26
TACTACGA | 0.275
CTATTGTA | 0.381
GGTAAATA | 0.299
GCCGTGAC | -0.176
ATAATTAA | 0.29
ACTAGGCG | -0.156
TAAACTAA | 0.288
ATAACATG | 0.152
CTAGCTTA | 0.26
AGAATGAA | 0.111
CTAGTTTC | 0.413
GCTTTTTA | 0.157
ACCTACTA | 0.372
ATGGTAGG | 0.243
GTACTAAA | 0.241
AGTAAAAG | 0.19
ACGGTAGG | 0.137

Sequence | binding signal [E-score]
CGATATCG | 0.243
TAGCAGCA | 0.0346
CATTCTAC | 0.407
CACGCTTA | -0.0251
CAGTGTAA | 0.192
CACAAAAC | 0.0504
CACCGGTA | 0.056
AACTAGTT | 0.441
CTAAGGGA | -0.154
ACTGGTGG | -0.172
GGCTGTAC | -0.102
ACACACCG | 0.0452
ATTAAGAA | 0.154
CAAGTTGC | -0.00109
GAATATCA | 0.18
GGGTAGTA | 0.238
AACTATTG | 0.378
GACTATTA | 0.157
CCGGTATA | -0.0189
ACCATCTA | 0.351
CGTTCGGA | -0.107
GTGGCCAC | -0.123
GTTTTATA | 0.141
ACCAGTGC | -0.175
ATAAATAT | 0.339
GTACCAGA | -0.0447

Sequence | binding signal [E-score]
CTAGTTCC | 0.188
GTAATCCA | 0.00713
ATAGATTA | 0.301
AATAGTAG | 0.469
ACTACCAA | 0.305
AGGCTGTA | 0.00795
TATACAGA | 0.342
AACCGCCC | -0.131
AAGTAGAA | 0.305
TGTATTAA | 0.241
GATAGTCA | 0.0302
CACTCTCA | -0.109
GTCTACAC | -0.0482
ATAACACG | 0.22
TGGTAGAA | 0.468
AACTACGG | 0.204
AAGGAATC | -0.0168
GACAAATC | -0.0534
GTACCATA | 0.339
AGTAGTAC | 0.336
TAAATAAA | 0.231
CTACTTAA | 0.372
TACCTATA | 0.37
CGCTGTGA | -0.0511
AATATTAC | 0.239
AACTATAA | 0.326
